Experiments:
[1] = biological target: Protein kinase C gamma type (Homo sapiens) (UniProt P05129); settings: at 1 µM;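 further: each value is an averaged percent inhibition of the enzyme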
[2] = biological target: T1, Protein kinase C iota type (Homo sapiens) (UniProt P41743); settings: at 0.1 µM
T1 sequence (whole entry): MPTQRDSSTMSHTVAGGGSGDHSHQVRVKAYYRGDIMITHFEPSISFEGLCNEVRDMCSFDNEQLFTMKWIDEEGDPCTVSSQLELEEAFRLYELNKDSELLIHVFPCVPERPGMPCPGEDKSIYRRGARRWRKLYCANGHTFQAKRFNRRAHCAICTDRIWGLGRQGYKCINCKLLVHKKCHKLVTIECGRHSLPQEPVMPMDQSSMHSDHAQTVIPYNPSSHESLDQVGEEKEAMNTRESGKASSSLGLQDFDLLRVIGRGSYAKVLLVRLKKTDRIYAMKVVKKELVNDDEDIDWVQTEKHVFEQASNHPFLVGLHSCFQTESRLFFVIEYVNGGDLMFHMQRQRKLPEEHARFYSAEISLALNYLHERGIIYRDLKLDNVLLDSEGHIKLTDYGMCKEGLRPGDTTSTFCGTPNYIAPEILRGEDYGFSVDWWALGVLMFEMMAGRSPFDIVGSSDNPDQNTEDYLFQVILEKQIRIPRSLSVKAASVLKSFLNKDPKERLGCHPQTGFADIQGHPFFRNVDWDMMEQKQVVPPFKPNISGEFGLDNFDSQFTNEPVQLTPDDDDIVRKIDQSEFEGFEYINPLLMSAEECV

[3] = biological target: T1, Protein kinase C iota type (Homo sapiens); settings: at 1 µM
[4] = biological target: Protein kinase C theta type (Homo sapiens) (UniProt Q04759); settings: at 0.1 µM
Chain of Protein kinase C theta type (Homo sapiens) (Q04759 whole entry, looked up): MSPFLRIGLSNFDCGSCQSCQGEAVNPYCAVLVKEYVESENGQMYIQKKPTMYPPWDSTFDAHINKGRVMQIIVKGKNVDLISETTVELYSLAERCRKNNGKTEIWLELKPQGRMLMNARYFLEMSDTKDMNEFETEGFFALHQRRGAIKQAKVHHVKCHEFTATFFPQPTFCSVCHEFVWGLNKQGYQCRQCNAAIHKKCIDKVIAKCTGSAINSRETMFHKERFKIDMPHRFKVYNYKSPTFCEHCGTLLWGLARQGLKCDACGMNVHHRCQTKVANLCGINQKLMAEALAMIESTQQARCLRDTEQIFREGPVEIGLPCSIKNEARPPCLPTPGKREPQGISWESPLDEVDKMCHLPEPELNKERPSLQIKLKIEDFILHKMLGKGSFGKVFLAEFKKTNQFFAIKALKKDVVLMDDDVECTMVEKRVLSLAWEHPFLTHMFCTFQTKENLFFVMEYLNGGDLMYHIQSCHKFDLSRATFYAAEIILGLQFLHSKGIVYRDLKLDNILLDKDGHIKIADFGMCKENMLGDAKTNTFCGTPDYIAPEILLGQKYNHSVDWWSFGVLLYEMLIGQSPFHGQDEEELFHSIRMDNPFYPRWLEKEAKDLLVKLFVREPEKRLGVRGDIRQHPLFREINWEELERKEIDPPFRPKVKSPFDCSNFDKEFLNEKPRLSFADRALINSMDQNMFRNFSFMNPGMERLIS

[5] = biological target: Protein kinase C theta type (Homo sapiens) (UniProt Q04759); settings: at 1 µM
[6] = biological target: Protein kinase C beta type (Homo sapiens) (UniProt P05771); settings: at 0.1 µM
Chain of Protein kinase C beta type (Homo sapiens) (P05771 2-671 limits assumed): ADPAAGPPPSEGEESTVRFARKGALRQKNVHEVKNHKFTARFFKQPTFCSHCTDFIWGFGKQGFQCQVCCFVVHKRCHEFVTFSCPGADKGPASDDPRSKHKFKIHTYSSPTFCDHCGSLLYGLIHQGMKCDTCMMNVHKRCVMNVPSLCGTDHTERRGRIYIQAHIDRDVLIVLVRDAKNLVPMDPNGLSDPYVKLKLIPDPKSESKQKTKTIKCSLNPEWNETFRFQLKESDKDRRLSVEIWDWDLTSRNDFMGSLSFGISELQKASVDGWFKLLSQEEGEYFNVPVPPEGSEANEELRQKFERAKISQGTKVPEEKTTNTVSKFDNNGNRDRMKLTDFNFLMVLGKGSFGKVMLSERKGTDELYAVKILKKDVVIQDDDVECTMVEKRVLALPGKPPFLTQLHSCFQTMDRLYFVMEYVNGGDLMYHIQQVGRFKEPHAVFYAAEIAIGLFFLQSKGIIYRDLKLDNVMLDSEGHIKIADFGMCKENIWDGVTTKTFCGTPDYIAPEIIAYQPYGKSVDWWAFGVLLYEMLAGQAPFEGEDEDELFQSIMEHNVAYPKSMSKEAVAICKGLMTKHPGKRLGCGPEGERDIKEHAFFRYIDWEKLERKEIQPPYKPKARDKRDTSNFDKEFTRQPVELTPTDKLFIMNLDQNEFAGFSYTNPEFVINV

[7] = biological target: Protein kinase C beta type (Homo sapiens) (UniProt P05771); settings: at 1 µM
[8] = biological target: T2, Serine/threonine-protein kinase D1 (Homo sapiens) (UniProt Q15139); settings: at 0.1 µM
T2 sequence (whole entry): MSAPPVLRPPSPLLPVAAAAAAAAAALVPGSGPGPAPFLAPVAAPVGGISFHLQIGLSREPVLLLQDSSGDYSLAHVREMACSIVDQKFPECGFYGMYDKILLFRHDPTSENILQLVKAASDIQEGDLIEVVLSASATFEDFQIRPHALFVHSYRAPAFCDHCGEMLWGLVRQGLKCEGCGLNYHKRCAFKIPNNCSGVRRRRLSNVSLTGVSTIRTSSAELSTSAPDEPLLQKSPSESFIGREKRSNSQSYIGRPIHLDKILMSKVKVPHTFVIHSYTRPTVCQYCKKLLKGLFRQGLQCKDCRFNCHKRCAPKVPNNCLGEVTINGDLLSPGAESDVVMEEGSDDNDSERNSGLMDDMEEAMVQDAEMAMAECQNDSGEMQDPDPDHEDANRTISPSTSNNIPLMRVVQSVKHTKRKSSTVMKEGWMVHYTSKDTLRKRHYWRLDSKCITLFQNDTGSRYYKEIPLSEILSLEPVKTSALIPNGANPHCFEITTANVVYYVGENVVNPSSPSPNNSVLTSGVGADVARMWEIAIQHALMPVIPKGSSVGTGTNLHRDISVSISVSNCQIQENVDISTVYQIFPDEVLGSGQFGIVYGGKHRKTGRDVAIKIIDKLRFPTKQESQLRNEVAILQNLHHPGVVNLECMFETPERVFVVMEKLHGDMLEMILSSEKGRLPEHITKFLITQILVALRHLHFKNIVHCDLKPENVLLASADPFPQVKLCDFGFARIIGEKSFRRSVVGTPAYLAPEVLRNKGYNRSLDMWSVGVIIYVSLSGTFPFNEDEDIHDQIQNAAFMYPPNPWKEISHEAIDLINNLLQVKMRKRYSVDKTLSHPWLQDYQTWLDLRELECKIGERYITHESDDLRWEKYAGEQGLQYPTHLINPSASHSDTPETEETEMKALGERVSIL

[9] = biological target: T2, Serine/threonine-protein kinase D1 (Homo sapiens); settings: at 1 µM
[10] = biological target: T3, Serine/threonine-protein kinase D2 (Homo sapiens) (UniProt Q9BZL6); settings: at 0.1 µM;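 further: reported percent inhibition values are means, part of the GSK PKIS kinase panel screen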
T3 sequence (whole entry): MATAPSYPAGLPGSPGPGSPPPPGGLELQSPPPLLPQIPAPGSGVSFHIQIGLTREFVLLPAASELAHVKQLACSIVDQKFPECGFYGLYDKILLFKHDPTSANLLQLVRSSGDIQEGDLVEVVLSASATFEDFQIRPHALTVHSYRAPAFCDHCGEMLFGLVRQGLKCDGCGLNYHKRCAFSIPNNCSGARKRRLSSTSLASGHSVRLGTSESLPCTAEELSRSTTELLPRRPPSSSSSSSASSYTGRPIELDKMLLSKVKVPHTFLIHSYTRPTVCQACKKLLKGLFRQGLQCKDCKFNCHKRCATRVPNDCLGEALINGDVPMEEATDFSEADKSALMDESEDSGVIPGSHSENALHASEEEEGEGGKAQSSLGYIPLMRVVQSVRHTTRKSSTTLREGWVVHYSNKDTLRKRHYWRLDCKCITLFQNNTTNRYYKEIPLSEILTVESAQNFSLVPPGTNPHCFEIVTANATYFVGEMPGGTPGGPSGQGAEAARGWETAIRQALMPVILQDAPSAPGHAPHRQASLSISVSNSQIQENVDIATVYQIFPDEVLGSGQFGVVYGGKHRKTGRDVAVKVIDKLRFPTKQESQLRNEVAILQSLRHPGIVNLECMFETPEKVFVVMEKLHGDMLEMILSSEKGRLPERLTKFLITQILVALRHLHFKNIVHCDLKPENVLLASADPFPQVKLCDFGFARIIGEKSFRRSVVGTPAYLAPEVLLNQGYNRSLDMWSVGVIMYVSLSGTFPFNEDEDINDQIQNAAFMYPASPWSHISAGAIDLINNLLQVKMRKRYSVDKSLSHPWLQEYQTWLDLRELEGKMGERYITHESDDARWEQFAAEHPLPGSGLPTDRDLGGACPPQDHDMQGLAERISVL

Compound	inhibition [1] [%]	inhibition [2] [%]	inhibition [3] [%]	inhibition [4] [%]	inhibition [5] [%]	inhibition [6] [%]	inhibition [7] [%]	inhibition [8] [%]	inhibition [9] [%]	inhibition [10] [%]
CCn1c(-c2nonc2N)nc2c(C#CC(C)(C)O)nc(OCCNC)cc21	8.19	0.89	1.21	15.7	61.1	1.53	10.8	4.31	12.9	4.9
CCCN1CCCC(c2ccc(Nc3nc(Nc4cc(F)ccc4C(N)=O)c4cc[nH]c4n3)c(OC)c2)C1 (stereo not given)	22	0.84	2.93	1.64	4.89	1.85	5.27	32.2	79.5	25.9
CN1CCN(C(=O)c2ccc(NC(=O)Nc3ccc(N(C)c4ccnc(Nc5ccc(CS(C)(=O)=O)cc5)n4)cc3)cc2)CC1	2.89	-0.67	-0.1	1.17	1.43	1.51	2.4	2.19	6.28	2.12
COc1cc(/C=N/Nc2ncnc3c2cnn3C(C)C)ccc1O	5.96	1.94	1.52	1.33	4.03	1.47	4.67	1.79	1.16	1.45
CN(c1ccc(NC(=O)Nc2ccc(OC(F)(F)F)cc2)cc1)c1ccnc(Nc2cccc(S(N)(=O)=O)c2)n1	2.99	0.52	-0.73	0.61	0.96	-0.08	0.69	2.95	4.48	3.68
N#Cc1c(NC(=O)c2ccccc2F)sc2c1CCCC2	0.15	-1.48	-0.75	-0.76	-0.86	-0.47	0.43	-1.42	0.24	0.84
NS(=O)(=O)c1cccc(Nc2cc(-c3ccc(F)cc3)n[nH]2)c1	2.43	1.19	0.46	3.52	8.77	1.7	3.53	-0.81	4.04	2.47
ON=C1CCc2cc(-c3nc(C4CCNCC4)[nH]c3-c3ccncc3)ccc21	-1.84	-0.01	4.71	-0.55	1.23	0.45	7.96	0.36	5.6	1.54
CC(C)c1ccc(Nc2nccc(-c3cnn4ncccc34)n2)cc1	5.49	0.41	-0.49	0.56	2.84	0.59	1.47	2.12	15.9	1.32
O=C(Nc1ccc(Oc2ccc3[nH]c(NC(=O)c4ccco4)nc3c2)cc1)Nc1cc(C(F)(F)F)ccc1F	2.22	0.86	-0.83	-0.73	1.78	0.05	1.61	-3.35	-2.46	-3.46
NS(=O)(=O)c1ccc(N/N=C2\C(=O)Nc3ccc(Cl)cc32)cc1	4.85	1.02	0.75	2.29	4.86	0.92	1.29	2.46	7.47	3.87
NC(=O)c1cccc(Nc2nccc(Nc3cccc(F)c3)n2)c1	4.93	-0.38	-1.03	0.79	0.72	2.1	4.84	1.93	4.25	0.71
Cc1cc(-c2ccccn2)cc(C)c1/C=C/c1cncc(-c2nn[nH]n2)c1	2.83	0.86	1.38	1.86	3.08	1.2	2.79	6.68	11	6.87
Cc1ccc2c(-c3ccnc(Nc4cccc(C(F)(F)F)c4)n3)c(-c3ccccc3)nn2n1	5.36	1.34	1.37	2.13	3.7	1.37	5	7.68	39.8	12.8
Nc1ccc(C#Cc2cncnc2Nc2ccc(OCc3cccc(F)c3)c(Cl)c2)cc1	1.26	1.82	1.53	1.3	1.13	0.84	0.6	4.09	3.44	3.76
COc1cc2ncnc(Nc3ccc(C)c(O)c3)c2cc1OC	7.37	3.5	1.78	3.41	5.28	2.8	5.81	4.73	9.92	5.41
COc1ccc(-c2nn3ncccc3c2-c2ccnc(Nc3cccc(C(F)(F)F)c3)n2)cc1	1.55	0.94	-0.08	1.65	0.8	1.35	2.07	3.56	3.79	1.6

From ChEMBL document CHEMBL1961873, “Compounds: GSK PKIS; Assays: Nanosyn kinase panel” (2012)
